# Screening results deposited in PubChem BioAssay by National Center for Advancing Translational Sciences (NCATS).
# LmPK inh: LmPK (Leishmania mexicana) enzyme inhibition. 290,000 tested, 0.37% active. Potency, µM (titrated, usually from 57.5 µM), actives largely listed as inhibitors. purified LmPK, Kinase-Glo ATP luminescence, 1 h
#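 Purified LmPK (0.1 nM) converted ADP (0.1 mM) to ATP with PEP (0.5 mM) in imidazole buffer pH 7.2 with KCl and MgCl2, 1 h at room temperature. ATP was read by Kinase-Glo luminescence; data normalized to uninhibited and no-enzyme controls.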
# CHX counter: affects cycloheximide protein synthesis inhibition readout, counter-screen; cell reporter, cycloheximide protein synthesis inhibition counterscreen; max response, %; 300,000 tested, 12% active; in the data active means max response mostly above about 13%, no sharp cut-off; inactive means mostly below about 14%; further: read at 38.3 µM for the half of the compounds with a filed dose
# Giardia FBPA inh: Giardia lamblia aldolase inhibition. A8B2U2. purified Giardia FBPA. Potency, µM (highest dose often 59.6 µM), hits mostly inhibitors. 290,000 tested, 0.71% active; further: nearly all actives have a fitted effect of over 55% in size
# Target sequence (A8B2U2 whole entry, looked up): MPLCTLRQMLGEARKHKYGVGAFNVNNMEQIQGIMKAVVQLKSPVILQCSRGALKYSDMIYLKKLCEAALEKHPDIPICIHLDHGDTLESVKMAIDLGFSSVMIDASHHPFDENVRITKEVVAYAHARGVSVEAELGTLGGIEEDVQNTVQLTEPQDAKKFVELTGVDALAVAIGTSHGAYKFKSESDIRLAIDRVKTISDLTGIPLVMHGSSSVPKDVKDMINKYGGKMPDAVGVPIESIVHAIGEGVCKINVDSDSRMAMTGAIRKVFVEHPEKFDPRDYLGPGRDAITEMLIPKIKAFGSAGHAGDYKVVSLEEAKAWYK
#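 Giardia FBPA (40 nM reagent) was preincubated 10 min at RT with compound (up to 57.5 uM final), then substrate plus GAPDH/TPI/NAD/arsenate coupling system with diaphorase/resazurin was added; resorufin fluorescence (525/598 nm) was read after 20 min.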
# Shiga toxin inh: blocks Shiga toxin action in Vero cells | 290,000 tested, 9.2% active | Vero cells, Shiga toxin protein synthesis inhibition reporter | AID 2315 | inhibition, % at 38.7 µM; in the data active means inhibition mostly above about 28%, no sharp cut-off; inactive means mostly below about 43%
# Tb PYK inh: blocks Trypanosoma brucei pyruvate kinase; AID 624173; Potency, µM (highest dose often 76.8 µM), hits mostly inhibitors; 410,000 tested, 0.12% active; TbPYK enzyme, Kinase-Glo Plus ATP luminescence, 45 min; further: nearly all actives have a fitted effect of over 50% in size
#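 ADP (130 uM final) triggers the TbPYK reaction after compound addition; incubation is 45 min at room temperature. Kinase-Glo Plus is then added and luminescence imaged. Normalized data are fitted to concentration-effect curves.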
# RE007 growth inh: less growth of the S. pombe RE007 Vpr strain | 360,000 tested, 0.21% active | Potency, µM (highest dose often 92.2 µM), most hits filed as inhibitors | S. pombe RE007 Vpr strain, BacTiter-Glo ATP luminescence, 24 h; active means well fitted falling curve with a large enough effect; inconclusive means small, poorly fitted or top-dose-only effect; inactive means no such curve, though single readings can be large or run the other way; further: nearly all actives have a fitted effect of over 50% in size
#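 Fission yeast strain RE007, carrying one chromosomally integrated HIV-1 vpr copy, was seeded at OD 0.01 in PMG+AL medium with 23 nL pinned compound. After 24 h at 30 °C and 99% humidity, viability was read by BacTiter-Glo luminescence.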
# A number is an active result; . = inactive; ? = inconclusive; / = no result given; + = active, no number; [ ] = dose if it differs, or a comment. The sample as a whole holds a higher share of hits than the screen did. Unless noted, the call rests on the fitted dose curve; in most records, active means well fitted curve in the direction sought with a large enough effect; inconclusive means small, poorly fitted or top-dose-only effect, or another doubt; inactive means no such curve, though single readings can be large; an effect the other way counts as inactive or inconclusive.
SMILES,LmPK inh,CHX counter,Giardia FBPA inh,Shiga toxin inh,Tb PYK inh,RE007 growth inh
CCCCc1ccc(-c2nc(-c3ccncc3)no2)cc1,.,39.0,.,72.9,.,.
CCCNC(=O)Nc1nc(CC(=O)OCC)cs1,.,.,.,.,.,.
CCOC(=O)CSc1nc2ccc(NC(C)=O)cc2s1,.,.,.,.,.,.
O=C(CSc1nnc(-c2ccc(F)cc2)c2ccccc12)Nc1ccccc1,.,22,.,.,.,.
COCCNC(=O)c1noc2c1CCc1cc(OC)ccc1-2,.,35,.,.,.,.
COc1ccc(P2(=O)Nc3ccccc3N2)cc1,.,36,.,.,.,.
Cc1nc2ccc(S(=O)(=O)Nc3cccc(-c4nc5cccnc5s4)c3)cc2s1,.,.,.,.,.,.
COC(=O)/C=C/c1cccc(N(Cc2ccc(-c3ccc(N(C)C)cc3)cc2)C(=O)C2CCCCC2)c1,/,.,.,.,/,/
CC(C)(C)c1ccc(S(=O)(=O)CCc2ccccn2)cc1,.,27,.,54,.,.
O=C(NCCC(=O)N1CCCCC1)c1ccc(Br)cc1,.,56,/,88,.,.
O=C(Nc1nnc(SCc2ccccn2)s1)C1CC(=O)N(c2ccc(F)cc2)C1 (centres undefined),.,.,/,.,.,.
O=C(N/N=C/c1ccc(N2CCOCC2)o1)c1cccc(F)c1,.,34.2,.,84.5,?,.
Cc1ccc(C)c(NC(=O)Nc2ccc3c(c2)OCO3)c1,.,47,/,55,.,.
CCOc1ccc(C2C(=O)N(C3CCCCCC3)CC(=O)N2CCc2ccc(Cl)cc2)cc1OC (centres undefined),/,/,/,/,.,/
CC(C)COc1ccccc1C1CC(=O)Nc2cc3c(cc21)OCO3 (centres undefined),/,/,/,/,.,/
O=C(Cc1c(F)cccc1Cl)NNC(=O)c1cccs1,/,/,/,/,.,.
O=C(CNC(=S)NC(=O)c1cccs1)c1ccccc1,.,66.3,.,89.6,.,.
COc1ccc(C(=O)Nc2cccc(C(C)=O)c2)cc1OC,?,30,.,.,.,.
O=C(O)c1ccc(C=C(c2nc3ccccc3s2)c2nc3ccccc3s2)cc1,.,.,?,.,.,?
O=C(CSc1nnc(-c2ccccc2Cl)o1)Nc1ccccn1,.,48.1,.,73.2,.,.
Oc1ccccc1CNc1ccc(OC(F)(F)F)cc1,.,35,.,55,.,?
Fc1ccc(-n2ncc3c(Nc4cccc(Cl)c4)ncnc32)cc1,/,/,/,/,.,/
Cc1ccc(S(=O)(=O)N2[C@H](CC(=O)c3cccc4ccccc34)OC[C@@H]2C)cc1,/,/,/,/,/,.
Cc1ccn2c(=O)c(C(=O)NCCc3ccc(S(N)(=O)=O)cc3)c(O)nc2c1,/,/,/,/,.,/
CCCC(=O)Nc1cc(-c2nc3cccnc3s2)ccc1C,/,/,/,/,.,/
SMILES,LmPK inh,CHX counter,Giardia FBPA inh,Shiga toxin inh,Tb PYK inh,RE007 growth inh
Cc1cccc(NC(=O)CNC(=O)c2cccs2)n1,/,/,/,/,.,.
Cc1ccc2c(COC(=O)c3ccccc3OC(F)F)cc(=O)oc2c1,.,26,.,.,.,.
CCn1c(COc2ccccc2C)nc2ccccc21,.,33,.,39,.,?
COc1cccc(CC(=O)Nc2ccc3c(c2)CCC3)c1,.,.,.,.,.,.
COc1cccc(CNC(=O)c2ccc(-c3nc(CS(=O)(=O)c4ccccc4)c(C)o3)cc2)c1,/,/,/,/,.,/
COc1cccc(/C=N/NC(=O)c2cnccn2)c1O,.,37,.,89,.,.
CCc1ccc(N(CC(=O)NC(C)(C)CC)C(=O)CCC(=O)Nc2nccs2)cc1,.,.,.,.,.,.
COc1cccc(NC(=O)NCc2ccccn2)c1,.,17,.,30,.,.
CCN(CC)S(=O)(=O)c1ccc(-n2cnc3cc(C)c(C)cc32)nc1,.,.,.,.,.,.
N#Cc1nc(NCCO)nc(Nc2ccccc2)n1,/,/,.,/,/,/
Clc1c(-c2ccccc2)nc2ccccn12,.,20.6,.,.,.,.
CN(C)c1ccc(NC(=O)c2ccc(Cn3cc([N+](=O)[O-])cn3)cc2)cc1,.,50,.,108,.,.
C/C(=N\NC(=O)c1cc2ccccc2cc1O)c1ccc2c(c1)OCO2,.,.,.,.,.,.
CC(=O)Nc1cc(-c2ccc(Cl)cc2)[nH]n1,.,43.5,.,.,.,.
CCOC(=O)CC1(NC(=O)C2CCC(=O)N(CCc3ccc(OC)cc3)C2)CCCCC1 (centres undefined),.,29,.,.,.,.
COc1ccc(CNc2cc(C)ccn2)cc1,.,37,.,97,.,.
COc1ccc(-c2nc(=S)[nH][nH]2)cc1,.,13,.,108,?,.
Cc1ccc(NC(=O)c2ccc(Br)o2)cc1S(=O)(=O)N(C)C,.,24,.,78,.,.
CCOC(=O)C(NCc1ccccc1OC)(NC(=O)CC)C(F)(F)F (centres undefined),.,.,.,.,.,.
O=C(CCNC(=O)c1ccco1)Nc1cccc(C(F)(F)F)c1,.,.,.,.,.,.
Cc1cccc(CNC(=O)c2ccc3c(c2)N(C)C(=O)C2CCCCN32)c1 (centres undefined),/,/,/,/,.,/
O=C(N/N=C1\CCCc2ccccc21)c1cccc([N+](=O)[O-])c1,.,.,.,.,.,.
O=C(c1ccccc1)C1OC1C(=O)c1ccccc1 (centres undefined),/,/,/,/,.,.
O=C(/C=C/c1ccccc1)Nc1scc(-c2ccccc2)c1C(=O)O,.,30,?,59,.,.
CCC(C)c1ccc(OCC(=O)Nc2cccc3ccc(C)nc23)cc1 (centres undefined),/,/,/,/,.,/
SMILES,LmPK inh,CHX counter,Giardia FBPA inh,Shiga toxin inh,Tb PYK inh,RE007 growth inh
CCOC(=O)c1cccc(Nc2ccc3cc(S(=O)(=O)N4CCCCC4)ccc3n2)c1,/,/,/,/,.,/
CCOc1cccc2sc(=NC(=O)c3ccco3)n(CC(=O)OC)c12,.,37,.,68,.,.
CC(=O)Nc1ccccc1OCC(=O)c1ccc2c(c1)OCO2,.,43,.,79,.,.
COc1cccc(-n2c(-c3ccccc3F)nc3c(cnn3-c3ccc(C)cc3)c2=O)c1,/,/,/,/,.,/
CCOc1ccccc1CNC(=O)CC(C)n1ccc(C)n1 (centres undefined),/,/,/,/,.,/
CCOc1ccc(C(=O)c2cc3ccc(O)cc3oc2=O)cc1,.,.,.,.,.,.
CSC[C@H]1CN(Cc2cccnc2)C(=O)[C@@H]1CC(=O)Nc1ccc(Br)cc1,/,/,/,/,.,.
Cc1ccccc1Nc1nc(-c2sc(NC(=O)c3ccco3)nc2C)cs1,.,.,?,.,.,.
COc1ccc2[nH]c(=O)c(CN(C(=O)c3cccc(Cl)c3)c3cccc(C)c3)cc2c1,/,/,/,/,.,/
CN(C(=O)Nc1ccccc1)C1CCCc2ccccc21 (centres undefined),.,19,.,71,.,.
CC(=O)Nc1ccc(S(=O)(=O)NC2=C(N3CCN(C)CC3)C(=O)c3ccccc3C2=O)cc1,.,.,0.708µM,.,.,.
O=C(NCCN1CCc2ccccc2C1)Nc1ccc([N+](=O)[O-])cc1,.,.,?,.,.,.
